ELG1 genotoxic = qHTS screen for small molecules that induce genotoxicity in human embryonic kidney (HEK293T) cells expressing luciferase-tagged ELG1 | HEK293T ELG1-luciferase reporter, luminescence, 16 h | Potency, µM (series often up to 46 µM), most hits filed as activators | 330,000 compounds, 1.3% hits; note: nearly all actives have a fitted effect of over 60% in size
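DMSO vehicle served as control against compound-treated ELG1-luciferase HEK293T cells; exposure lasted 16 hr at 37 °C and 5% CO2, followed by ONE-Glo luminescence detection after 30 min.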
Rab9 promoter act = qHTS Assay for Rab9 Promoter Activators. 320,000 compounds, 2.8% hits. AID 485297, 2010. Huh7 Rab9 promoter-luciferase reporter, luminescence, 24 h. Potency, µM (doses to about 9.22 µM), usual class: activators; note: nearly all actives have a fitted effect of over 60% in size
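Huh7 cells stably carrying Rab9 promoter–luciferase reporter, plated 1500 cells/well, compound added after 2 h and incubated 24 h at 37 °C; luciferase luminescence then read after 10 min with detection reagent.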
SMN2 splice enh = qHTS Assay for Enhancers of SMN2 Splice Variant Expression | HEK293 SMN2-luciferase splicing reporter, luminescence, 30-36 h | Potency, µM (series often up to 46.1 µM), usual class: activators | 210,000 compounds, 2.8% hits | AID 1458, 2008; note: nearly all actives have a fitted effect of over 55% in size
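HEK293 cells carry an SMN2 minigene-luciferase reporter in which exon 7 inclusion puts luciferase in frame. Cells were seeded at 2000 cells/well, attached for 10-12 hours, then exposed to compounds for 30-36 hours at 37C before ONE-Glo luminescence.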
FLuc modulator = qHTS profiling assay for firefly luciferase inhibitor/activator using purifed enzyme and Km concentrations of substrates (counterscreen for miR-21 project); Potency, µM (titrated, usually from 57.5 µM), hits mostly inhibitors; purified FLuc, Km substrates, luminescence inhibition; 360,000 compounds, 6.9% hits; note: nearly all actives have a fitted effect of over 55% in size
Target sequence (P08659 whole entry, looked up): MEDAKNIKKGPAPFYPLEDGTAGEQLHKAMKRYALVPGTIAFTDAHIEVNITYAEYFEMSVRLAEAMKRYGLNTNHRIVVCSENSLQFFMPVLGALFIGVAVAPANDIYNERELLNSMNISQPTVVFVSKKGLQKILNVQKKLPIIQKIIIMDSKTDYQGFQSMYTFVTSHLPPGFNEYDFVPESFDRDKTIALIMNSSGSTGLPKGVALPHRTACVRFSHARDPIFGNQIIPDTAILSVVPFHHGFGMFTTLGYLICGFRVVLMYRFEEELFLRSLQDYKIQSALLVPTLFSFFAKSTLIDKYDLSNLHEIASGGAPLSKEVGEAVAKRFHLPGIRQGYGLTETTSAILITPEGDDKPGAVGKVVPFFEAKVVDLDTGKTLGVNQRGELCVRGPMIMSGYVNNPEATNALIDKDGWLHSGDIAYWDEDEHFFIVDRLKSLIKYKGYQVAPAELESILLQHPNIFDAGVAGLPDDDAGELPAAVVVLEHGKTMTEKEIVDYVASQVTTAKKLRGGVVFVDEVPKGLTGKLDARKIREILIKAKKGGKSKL
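Purified P. pyralis luciferase (10nM final) with 10uM D-luciferin and 10uM ATP (Km levels) in 50mM Tris acetate pH 7.5, 10mM Mg acetate, 0.01% Tween-20, 0.05% BSA; qHTS 6-point titration, ~60 µM downward; luminescence read.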
NPC1 promoter act = qHTS Assay for NPC1 Promoter Activators | Huh7 NPC1 promoter luciferase reporter, 24 h | Potency, µM (highest dose often 9.22 µM), actives largely listed as activators | 320,000 compounds, 2.4% hits; note: nearly all actives have a fitted effect of over 60% in size
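In 1536-well qHTS, Huh7 cells harboring an NPC1 promoter–luciferase construct received compound for 24 h; activation was quantified by luminescence following luciferase reagent addition.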
Large screens that a line does not name were inactive. Rows were chosen to be rich in hits. Some 7.5% of all compounds tested hit in one or more screens of this group. Calls come from the whole dose curve; as a rule, active = well fitted curve in the direction sought with a large enough effect; inconclusive = small, poorly fitted or top-dose-only effect, or another doubt; inactive = no such curve, though single readings can be large; an effect the other way counts as inactive or inconclusive.

COc1cc(/C=C/C(=O)NCc2ccccn2)cc(OC)c1OC	none
COc1ccc(C(=O)Nc2ccc([N+](=O)[O-])cn2)c(OC)c1	ELG1 genotoxic 1.16µM, Rab9 promoter act 0.447µM, FLuc modulator 0.301µM, NPC1 promoter act 1.12µM (no result: SMN2 splice enh)
COc1ccc(/C=N/NC(=O)C2COc3ccccc3O2)cc1OC (stereo not given)	FLuc modulator 19µM
CC(C)(C)c1ccc(S(=O)(=O)N2CCC(c3ccncc3)CC2)cc1	none (no result: ELG1 genotoxic, Rab9 promoter act, SMN2 splice enh, NPC1 promoter act)
Clc1ccc(C2Nc3cccc4cccc(c34)N2)cc1	FLuc modulator 19µM (no result: SMN2 splice enh)
Cc1ccc(S(=O)(=O)NNC(=S)Nc2cccc(C)c2C)cc1	none (no result: SMN2 splice enh)
O=C(CSc1nc(=O)n2ccccc2n1)NCc1ccccc1Cl	none (no result: SMN2 splice enh)
Cc1ccc2c(c1)c1ncnc(N3CCN(c4ccccc4)CC3)c1n2C	none
Cc1ccc(OCCn2c(C)nc3ccccc32)cc1	none (no result: SMN2 splice enh)
Fc1ccccc1CSc1ncnc2c1oc1ccccc12	FLuc modulator inconclusive (no result: SMN2 splice enh)
Cc1ccccc1N=Cc1cccc(O)c1O	FLuc modulator inconclusive
CCn1ncc(/C=C/C(=O)C2CC2)c1C	none
CC1CCN(C(=O)Cn2nnc(-c3ccc(N)cc3)n2)CC1	none (no result: SMN2 splice enh)
Cc1ccc(-n2c(C)cc(C(=O)COc3c(CO)cc(F)cc3CO)c2C)cc1C	FLuc modulator 24µM
CSc1cccc(NC(=O)c2cnn3ccccc23)c1	ELG1 genotoxic inconclusive, Rab9 promoter act 2µM, FLuc modulator 4.26µM, NPC1 promoter act 2.51µM (no result: SMN2 splice enh)
O=c1c(Cl)c(NCCO)cnn1-c1cccc(Cl)c1	SMN2 splice enh inconclusive
O=S(=O)(Nc1ccc(Cl)cc1)c1cccc2cccnc12	none (no result: SMN2 splice enh)
CC(C)(C)c1cc(NC(=O)C2CCCO2)no1 (stereo not given)	ELG1 genotoxic inconclusive, SMN2 splice enh inconclusive, FLuc modulator 15µM, NPC1 promoter act inconclusive
COCCCN(C)C1CCN(C(=O)Nc2ccc(F)cc2)CC1	none
COc1cc(/C=N/NC(=O)c2ccoc2C)ccc1O	SMN2 splice enh inconclusive, FLuc modulator 13µM
COc1ccc(C2CC(c3ccc(Cl)cc3Cl)n3nc(N)nc3N2)cc1 (stereo not given)	none
CC(C)C(=O)C1=Cc2cccc([N+](=O)[O-])c2OC1N1CCOCC1 (stereo not given)	none (no result: SMN2 splice enh, FLuc modulator)
COc1cccc(CNC(=O)c2ccc(C(=O)NCc3cccc(OC)c3)cc2)c1	ELG1 genotoxic inconclusive (no result: SMN2 splice enh)
CNc1ccccc(C(=O)/C=C/c2ccccc2OC)c1=O	FLuc modulator 21µM
CNC(=O)/C=C/c1cccc(C(F)(F)F)c1	none
COc1cc(OC)cc(-c2cc(N3C(=O)Nc4ccccc4N3O)n[nH]2)c1	none
Cc1nnc(SCc2cccc3ccccc23)s1	ELG1 genotoxic inconclusive, Rab9 promoter act inconclusive, FLuc modulator 24µM, NPC1 promoter act inconclusive (no result: SMN2 splice enh)
O=C(Nc1cccnc1)c1ccc(Oc2ccccc2)cc1	ELG1 genotoxic 4.11µM, Rab9 promoter act inconclusive, FLuc modulator 3.38µM, NPC1 promoter act inconclusive
COc1ccc(NC(=O)CSc2cn(CC(=O)N3CCCCC3)c3ccccc23)c(OC)c1	none (no result: ELG1 genotoxic, Rab9 promoter act, SMN2 splice enh, NPC1 promoter act)
CN(C)c1ccc(C(O)Cc2nc3ccccc3n2C)cc1 (stereo not given)	ELG1 genotoxic 4.6µM, Rab9 promoter act inconclusive, FLuc modulator inconclusive, NPC1 promoter act inconclusive (no result: SMN2 splice enh)
COc1cc(OC)cc(C(=O)N2CCN(C(=O)COc3ccc(C)cc3)CC2)c1	FLuc modulator 23.9µM (no result: ELG1 genotoxic, Rab9 promoter act, NPC1 promoter act)
COc1ccc(C(=O)/C=C2\Sc3ccccc3N2C)cc1	ELG1 genotoxic 1.64µM, Rab9 promoter act 0.891µM, SMN2 splice enh 7.94µM, FLuc modulator 1.2µM, NPC1 promoter act 0.708µM
O=C(NC(=S)Nc1ccccc1Br)c1ccco1	ELG1 genotoxic inconclusive, Rab9 promoter act inconclusive, FLuc modulator 11µM, NPC1 promoter act inconclusive (no result: SMN2 splice enh)
CC(C)(C)c1ccc(C(=O)NCCc2csc3nc(-c4ccccc4F)nn23)cc1	FLuc modulator 12µM (no result: ELG1 genotoxic, Rab9 promoter act, SMN2 splice enh, NPC1 promoter act)
S=C(Nc1ccccc1)Nc1nc2ccccc2n1CCOc1ccc(Br)cc1	ELG1 genotoxic inconclusive
CCc1ccc2c(Cl)c(C(=O)N/N=C/c3c[nH]c4ccccc34)sc2c1	FLuc modulator 19µM
COc1ccc(C2CC2/C(=N/OC(=O)c2cccs2)c2ccccc2)cc1 (stereo not given)	ELG1 genotoxic inconclusive, Rab9 promoter act inconclusive, SMN2 splice enh inconclusive, FLuc modulator 12µM, NPC1 promoter act inconclusive
Cc1cc(NC(=O)c2cccs2)ncc1NC(=O)C(C)(C)C	ELG1 genotoxic 4.11µM, Rab9 promoter act 1.41µM, FLuc modulator 10.7µM, NPC1 promoter act 0.891µM (no result: SMN2 splice enh)
C=CCn1c(=O)c2c(nc3n2CC(C)CN3CCc2ccccc2)n(C)c1=O (stereo not given)	none (no result: SMN2 splice enh)
COCCNC(=S)Nc1ccc(N2CCCCC2)cc1	SMN2 splice enh inconclusive, FLuc modulator inconclusive
[O-]/[N+](=C\C=C\c1ccccc1)c1ccccc1	ELG1 genotoxic inconclusive, Rab9 promoter act 1.8µM, FLuc modulator 4.8µM, NPC1 promoter act 2.5µM (no result: SMN2 splice enh)
O=C(Nc1ccc2nc(-c3ccccn3)[nH]c2c1)C1CCCCC1	ELG1 genotoxic 21µM, Rab9 promoter act inconclusive, SMN2 splice enh 11µM, FLuc modulator 5.4µM, NPC1 promoter act inconclusive
CCOc1ccc(C(=O)Nc2cccc(C(=O)OCc3cc(=O)n4cc(C)sc4n3)c2)cc1	none (no result: ELG1 genotoxic, Rab9 promoter act, SMN2 splice enh, NPC1 promoter act)
O=C(COC(=O)c1ccccc1OCc1ccccc1Cl)NC1CCS(=O)(=O)C1 (stereo not given)	none (no result: Rab9 promoter act, SMN2 splice enh, FLuc modulator, NPC1 promoter act)
Cc1cccc(CCNc2nc3ccc(C)cc3n3cnnc23)c1	ELG1 genotoxic inconclusive, FLuc modulator 16.9µM, NPC1 promoter act inconclusive (no result: SMN2 splice enh)
